Test results as given in PubChem BioAssay AID1490 (National Center for Advancing Translational Sciences (NCATS), 2009).
Values joined by “and” are separate entries in the source; they are usually repeats but may differ in a detail not shown here. Identical values can stand only once. Hit rate of the full screen: of about 310,000 compounds, about 11,000 (3.5%) were called active. Not shown: some 4% with an inconclusive outcome. Calls follow the shape of the dose curve; as a rule, active = well fitted inhibition curve with a large enough effect; inconclusive = small, poorly fitted or top-dose-only effect, or another doubt; inactive = no such curve, though single readings can be large or run the other way. What follows is part of a selection rich in actives, with near analogues and random picks from the rest. Non-standard residues stand in square brackets, D forms with d. Residues, ends and D or L forms follow the SMILES beside them. *: point of attachment. PhAc = O=C(Cc1ccccc1)*

target: 4'-phosphopantetheinyl transferase ffp (Bacillus subtilis) (UniProt Q9F4F7); experiment: qHTS Assay for Inhibitors of Bacillus subtilis Sfp phosphopantetheinyl transferase (PPTase); details: Biochemical Sfp PPTase activity;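 also: the enzyme is Sfp with the accession as filed and its product quenches rhodamine fluorescence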;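 as to Largest response in the series, negative = inhibition: 0% = enzyme reaction without inhibitor and -100% = no enzyme wells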
In short: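 Reaction rates are the 30-min fluorescence difference (ex 525, em 598 nm) in wells containing 15 nM Sfp, 5 uM rhodamine-CoA and 12.5 uM BHQ-2-YbbR at pH 7.6 with 10 mM MgCl2.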
Potency is read from the fitted curve at half-maximal effect.

Largest response in the series, negative = inhibition, inactive:
Cc1ccc2c(N)c(C(=O)c3ccccc3)sc2n1 -25.4%
CC(=O)Nc1c2c(nn1-c1cccc(C)c1)CSC2 15.2%
COC(=O)C1=C(C)N(C)C(=O)NC1c1ccc([N+](=O)[O-])o1 (centres undefined) 23.4%
COc1ccc2c(c1)N(C)/C(=C1/SC(=S)N(NC(C)=O)C1=O)S2 -12.7%
Oc1ccc(-c2[nH]ncc2-c2nc3ccccc3s2)c(O)c1 2.93%
CC(=O)Nc1ccc(N2CCOCC2)c(C(=O)Nc2cccc(C)c2)c1 6.24%
CC1(C)OC2CO[C@]3(COS(N)(=O)=O)OC(C)(C)OC3C2O1 (some centres undefined) 20.4%
O=C(CSc1ccc(-c2ccc(F)cc2)nn1)Nc1ccc2c(c1)OCCO2 -25.1%
O=C(NCc1ccccc1)C(c1ccco1)N(C(=O)c1csnn1)c1ccccc1F (centres undefined) 11.4%
Cn1c(SCC(=O)N2CCCC2)nnc1-c1ccc2c(c1)OCO2 8.6%
CCCCCCCC/C=C\CCCCCCCC(=O)NCC(=O)O 8.62%
CCc1ccc(Oc2coc3cc(O)ccc3c2=O)cc1 12.7%
Cc1ccc(NC(=S)NC(=O)/C=C/c2ccc(Cl)cc2)cc1 -9.72%
CCN(CC)CCCCn1c(-c2ccccc2)nc2c(N3CCOCC3)nc(C)nc21 39.5%
Cn1cccc1-c1nc2ccccc2n1C 1.06%
CC(=O)c1ccc(NC(=O)c2cc(-c3cccs3)on2)cc1 1.32%
CC(C)Cn1cnc2c1c(=O)n(CC(=O)NN)c(=O)n2Cc1ccccc1 10.8%
CCn1c(COc2ccccc2)nnc1SCC(=O)NCc1ccco1 21.1%
CCc1cccc(C)c1NC(=O)CSc1nnc(-c2ccco2)n1N -3.08%
O=C(NC(=S)Nc1ccc(Cl)cc1Cl)C1CC1 8.51%
CCc1n[nH]c(=S)n1/N=C/c1c[nH]c2ccc(Br)cc12 11.4%
CC1CCN(C(=O)C2CCN(S(=O)(=O)N3CCC4(CC3)OCCO4)CC2)CC1 17.9%
Cc1ccc(Cc2c(C)nc3nc(SCC(=O)NCCN4CCOCC4)nn3c2C)cc1 -2.31%
Oc1ccccc1CN1CCN(C(c2ccccc2)c2ccccc2)CC1 -13.4%
CCN(CC)CCCNC(=O)c1c(O)c2cc(F)cc3c2n(c1=O)C(C)CC3 (centres undefined) 2.11%
Cc1cc(C)c(C#N)c(N2CCC(C(N)=O)CC2)n1 15.7%
Cc1ccc(S(=O)(=O)N2CCN(C(=O)N3CCOCC3)CC2)c(C)c1 12%
O=C(CN1CCCCCC1)Nc1ccc(Br)cc1[N+](=O)[O-] -3.46%
COc1ccccc1N1CCN(C(=O)CCS(=O)(=O)c2ccc3c(c2)NC(=O)C(C)S3)CC1 (centres undefined) 0.999%
O=C(Oc1ccccc1Cl)c1ccc(N2CCOCC2)c([N+](=O)[O-])c1 -20.5%
Cc1ccc(CS(=O)Cc2ccc(C(=O)N3CCOCC3)o2)cc1 (centres undefined) 9.75%
COC(=O)c1c(NC(=O)c2ccc(S(=O)(=O)N3CCOCC3)cc2)sc2c1CCN(C(C)C)C2 6.28%
Cc1ccc2nc3c(cc(C(=O)NCCc4ccccc4)c(=N)n3CC3CCCO3)c(=O)n2c1 (centres undefined) 21.3%
N#Cc1ccc(/C=C2\CCn3c2nc2cc(C(=O)O)ccc2c3=O)cc1 31.1%
COCc1c(C(=O)N/N=C/C2CC=CCC2)nnn1-c1nonc1N (centres undefined) -0.608%
O=S(=O)(NCc1ccccc1)c1ccc(S(=O)(=O)N2CCCC2)cc1 -13.6%
O=C1c2cccc3cc(Br)cc(c23)C(=O)N1Nc1ccccc1 9.09%
O=C(N/N=C/c1c[nH]c2ccccc12)c1ccccc1O 16.9%
CCCCC(CC)CNCc1cccn1CCN1CCOCC1 (centres undefined) -12.1%
O=S(=O)(c1cc(Cl)ccc1Cl)N1CCN(Cc2ccco2)CC1 22.5%
Cc1cc(C)cc(N(CC(=O)NCCSCc2ccco2)S(C)(=O)=O)c1 9.95%
O=C(c1ccncc1)N1CCC2(CCCN(C(c3ccccc3)c3ccccc3)C2)CC1 -0.961%
Cc1cc(S(=O)(=O)NCC(C)C)ccc1OCC(=O)NC1CC1 18.8%
COc1cccc(OC)c1C(=O)Nc1ccc2c(c1)n(C)c(=O)n2C 6.56%
CCC(c1nnnn1C1CCCC1)N1CCN(C(=O)c2ccco2)CC1 (centres undefined) 6.92%
COc1cc(OC)c(NS(=O)(=O)c2cn(C)cn2)cc1Cl 14.3%
O=C(COc1ccc(Cl)cc1)Nc1ccc2oc(=O)ccc2c1 -10.1%
Cc1cc(-c2ccc(S(=O)(=O)N3CCc4ccccc4C3)s2)on1 12.5%
COc1cccc(OCc2nnc3n2N=C(c2ccccc2)C(CC(=O)O)S3)c1 (centres undefined) 13.2%
O=C(Nc1cccc(-c2cccc(Cl)c2)c1)C1CCN(C2CCC2)CC1 -24.2%
O=C(CC1Nc2ccccc2NC1=O)Nc1ccccc1NC(=O)CC1Nc2ccccc2NC1=O (centres undefined) -13.5%
O=C(c1cn(-c2ccccc2)nc1-c1cc2ccccc2oc1=O)N1CCOCC1 -5.03%
C[C@H]1Cc2c(COc3ccccc3)nc3c(c2CO1)CN(C(=O)NCc1ccco1)CC3 2.41%
CCCCC(C(=O)NC(C)(C)C)N(Cc1ccccc1)C(=O)c1snc(C(N)=O)c1N (centres undefined) 3.56%
CCOC(=O)C1(Cc2ccccc2C)CCCN(C(=O)c2ccc(COC)o2)C1 (centres undefined) -22.7%
COc1cc(C2/C(=C(\O)c3ccc4c(c3)CC(C)O4)C(=O)C(=O)N2c2nnc(C)s2)cc(OC)c1OC (centres undefined) -19.8%
Cc1cc(-c2ccc(S(=O)(=O)N3CCN(c4cccc(C(F)(F)F)c4)CC3)s2)on1 8.41%
CCn1c(SCC(=O)c2ccc(Cl)s2)nnc1-c1cccs1 -7.42%
COC1=C/C(=C/c2c(N)n3nc(CC(=O)N4CCOCC4)sc3nc2=O)C=CC1=O -2.99%
O=[N+]([O-])c1cccc(S(=O)(=O)NCc2ccccn2)c1 1.73%
COc1ccc(C(=O)NCc2nnc(SCC(=O)NC3=NCCS3)n2C)cc1 -3.34%
CC(C)C[C@@H](NC(=O)[C@H]1CCCN1C(=O)Cc1ccccc1)C(N)=O (PhAc-[dP]-[dL]-NH2) 21.3%
CCc1ccccc1NC(=O)[C@@H]1CCC(=O)N1C1OC(=O)c2c1ccc(OC)c2OC (some centres undefined) 9.06%
Cc1ccc(SCC(CC(C)C)N2CCN(CCc3ccccc3)CCC2=O)cc1 (centres undefined) -29.9%
C=CCOC(=O)C(C(C)=O)C(NC(=O)OC)c1ccccc1 (centres undefined) 17.2%
COc1ccc(C(=O)CC(=O)C(=O)Nc2cc([N+](=O)[O-])ccc2OC)cc1 1.31%
CC1(C(=O)NNC(=S)NCC2CCCO2)CC1(Cl)Cl (centres undefined) 17.2%
N#CCc1ccc(NC(=O)c2ccccc2C(=O)Nc2ccc(CC#N)cc2)cc1 5.96%
CC(=O)c1ccc(N2CCN(CC(O)c3ccccc3)CC2)cc1 (centres undefined) 16.5%
COc1cccc(CCNC(=O)c2cccc(NC(=O)C3=C(C)OCCS3)c2)c1 3.98%
COc1ccc(/C=C/c2c(-c3cccc(C)c3)oc3ccc(-c4ccc5c(c4)OCO5)cc23)cc1 1.24%

Potency, active:
O=C(O)C1C2C=CC(C2)C1C(=O)N1CCN(CCO)CC1 (centres undefined) 20 µM
Cc1ccc(/C([O-])=C(/C(=S)NCc2ccco2)[n+]2ccccc2)cc1[N+](=O)[O-] 25.1 µM
c1csc(-c2cn3c(n2)SCC3)c1 79.4 µM
O=C(Cn1cc(/C=N/NC(=O)c2cccc(C(F)(F)F)c2)c2ccccc21)Nc1ccc(F)cc1 20 µM
COc1ccccc1C(=O)NN1C(=O)C2C3C=CC(O3)C2C1=O (centres undefined) 56.2 µM
Cc1nn2c(c1-c1ccccc1)N=C(c1ccco1)CC2c1ccccc1 (centres undefined) 15.8 µM
N#C/C(=C\c1ccc(O)c(O)c1)C(N)=O 79.4 µM and 56.2 µM
COC(=O)c1sc(=S)n(-c2ccccc2)c1N 31.6 µM
Cc1cc(=O)[nH]c(S)c1C#N 2.24 µM
COc1ccccc1NC(=O)CSc1nc2sc(C)c(C)c2c(=O)n1Cc1ccco1 20 µM
CC1CCN(C(=S)c2cccc([N+](=O)[O-])c2)CC1 44.7 µM
CCCCNC(=O)c1ccccc1NC(=O)c1ccccc1N(C)S(C)(=O)=O 50.1 µM
Cc1ccc(C)c(NC(=S)NNC(=S)Nc2ccc(C(C)C)cc2)c1 4.47 µM
O=C1CCC(=O)N(O)CCCCCNC(=O)CCC(=O)N(O)CCCCCNC(=O)CCC(=O)N(O)CCCCCN1 89.1 µM
CCOc1cc(C(=S)N2CCOCC2)ccc1O 14.1 µM
CCOc1cc2[nH]c(=S)n(CCCN3CCCC3=O)c(=O)c2cc1OCC 56.2 µM
CC1CCN(C(=S)c2ccc(-c3ccc(Cl)cc3Cl)o2)CC1 50.1 µM
NNc1nnc(NN)c2ccccc12 89.1 µM
